A selection: hits, their analogues and other compounds. The true share with any hit is near 2.8%.
POLK inh – DNA polymerase kappa (human) inhibition; Q9UBT6; purified Pol kappa, fluorescent DNA synthesis assay, 10 min; Potency, µM (series often up to 107 µM), inactives show at the highest dose activity, negative = inhibition, hits mostly inhibitors; hit rate 0.53% among 400,000; AID 588579; also: potency is read from the fitted curve at half-maximal effect; % is scaled to controls: 0 for no effect and ±100 for the full control effect
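Here, compound and 10 nM enzyme are combined for 15 min at room temperature; adding 50 nM substrate (final) starts DNA synthesis, tracked by fluorescence at 0 and 10 min against buffer-only wells.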
PI5P4Ka inh – inhibitors of human PI5P4K alpha; PI5P4Kalpha enzyme, ADP-Glo luminescence, 60 min; hits give low values; max response, %; hit rate 1.2% among 330,000; active = max response of -50% or lower; inconclusive = between -30% and -50%; inactive = -30% or higher; also: value at the top dose of about 77 µM; % is scaled to controls: 0 for no effect and ±100 for the full control effect
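Compounds were pin-transferred onto PI5P4Kalpha and substrate in HEPES pH 7.4 buffer with EGTA, CHAPS and 5% DMSO. ATP (5 microM final) started the reaction, which ran 60 minutes at room temperature before ADP-Glo detection.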
Pol eta inh – DNA polymerase eta (human) inhibition; Q9Y253; recombinant Pol eta, fluorescent DNA replication assay; Potency, µM (series often up to 114 µM), for the others: at the highest dose activity change, negative = inhibition, hits mostly inhibitors; hit rate 1.2% among 390,000; also: potency is read from the fitted curve at half-maximal effect; % is scaled to controls: 0 for no effect and ±100 for the full control effect
Target sequence (Q9Y253 whole entry, looked up): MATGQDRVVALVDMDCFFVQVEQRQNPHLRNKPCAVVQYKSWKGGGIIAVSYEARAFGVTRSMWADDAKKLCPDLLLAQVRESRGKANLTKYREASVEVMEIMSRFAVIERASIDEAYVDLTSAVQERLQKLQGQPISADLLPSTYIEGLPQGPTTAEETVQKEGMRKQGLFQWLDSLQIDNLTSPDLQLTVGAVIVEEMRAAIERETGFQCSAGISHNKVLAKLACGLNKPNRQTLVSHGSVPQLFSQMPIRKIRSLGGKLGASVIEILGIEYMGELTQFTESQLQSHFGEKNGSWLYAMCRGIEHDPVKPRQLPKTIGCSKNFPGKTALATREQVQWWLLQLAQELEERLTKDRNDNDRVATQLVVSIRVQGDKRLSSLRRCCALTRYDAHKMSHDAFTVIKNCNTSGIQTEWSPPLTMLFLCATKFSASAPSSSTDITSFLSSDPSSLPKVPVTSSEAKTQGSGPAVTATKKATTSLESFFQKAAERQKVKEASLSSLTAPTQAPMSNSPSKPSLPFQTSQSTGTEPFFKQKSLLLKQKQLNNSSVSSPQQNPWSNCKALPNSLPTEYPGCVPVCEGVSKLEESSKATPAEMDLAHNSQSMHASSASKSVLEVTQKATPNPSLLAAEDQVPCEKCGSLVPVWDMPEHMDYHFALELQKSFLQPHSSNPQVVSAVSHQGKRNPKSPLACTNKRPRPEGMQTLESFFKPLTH
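Pol eta at 10 nM preincubated with compounds 15 min at room temperature; reaction started with fluorescent substrate (50 nM final) and read kinetically at 0 and 10 min.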
POLB inh – inhibitors of human DNA polymerase beta | Pol beta primer extension/strand displacement, fluorescence kinetic | Potency, µM (series often up to 114 µM), inactives show at the highest dose activity change, negative = inhibition, most hits filed as inhibitors | hit rate 1.3% among 340,000; also: potency is read from the fitted curve at half-maximal effect; % is scaled to controls: 0 for no effect and ±100 for the full control effect
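Homogeneous kinetic assay of primer extension and strand displacement by 10 nM Pol beta, preincubated 15 min at room temperature with compound before 50 nM substrate (final) was added. Read at 0 and 10 min; four-parameter Hill fit.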
WRN inhibitor – WRN helicase (human) inhibition; WRN helicase unwinding, fluorescent forked duplex, kinetic; Potency, µM (doses to about 114 µM), for inactives: at the top dose activity change, negative = inhibition, most hits filed as inhibitors; Q14191; AID 651768; hit rate 0.46% among 360,000; also: potency is read from the fitted curve at half-maximal effect; % is scaled to controls: 0 for no effect and ±100 for the full control effect; nearly all actives have a fitted effect of over 55% in size
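Kinetic red-fluorescence monitoring (525/598 nm) tracks WRN helicase activity after 100 nM fluorophore-quencher forked duplex and 2 mM ATP are added to 20 nM enzyme pretreated 15 min at room temperature with compound.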
Pol iota inh – DNA polymerase iota (human) inhibition; Q9UNA4; Pol iota fluorescent replication assay, 10 min; Potency, µM (doses to about 115 µM), inactives show top-dose activity, negative = inhibition, actives largely listed as inhibitors; hit rate 1% among 390,000; AID 588590; also: potency is read from the fitted curve at half-maximal effect
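Pol iota at 10 nM preincubated 15 min with compounds at room temperature; reaction started with fluorescent substrate, 50 nM final. Fluorescence read kinetically at 0 and 10 min; buffer-only wells as negative control.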
Active calls of the source: *; u = inconclusive; x = no result shown; [ ] = remark or other dose. Unless noted, calls follow the shape of the dose curve; as a rule, active = well fitted curve in the direction sought with a large enough effect; inconclusive = small, poorly fitted or top-dose-only effect, or another doubt; inactive = no such curve, though single readings can be large; an effect the other way counts as inactive or inconclusive.

SMILES	POLK inh	PI5P4Ka inh	Pol eta inh	POLB inh	WRN inhibitor	Pol iota inh
CCc1ccccc1NC(=O)COc1cccc(-n2cnnn2)c1	-14.8%	6.3	-4.9%	41.5%	-0.4%	-10.3%
Cc1cc(O)c(C(=O)/C=C/c2ccccc2O)c(=O)o1	5.0%	-5.8	u	-1.1%	-8.5%	16.5%
COc1ccccc1N(CC(O)Cn1ccnc1C)S(=O)(=O)c1ccc(C)cc1 (stereo unspecified)	-11.3%	4.2	-1.5%	16.9%	-0.5%	31.2%
O=C(O)c1cc(S(=O)(=O)O)ccc1O	-13.8%	-13.0	-10.5%	3.2%	2.4%	0.6%
CSc1nc(-c2ccc(N(C)C)cc2)c(C#N)c(=O)n1C	-15.0%	4.7	-6.7%	10.3%	-4.2%	-17.8%
CSc1nsc(/C=C/Nc2ccc(O)cc2C)c1C#N	-27.9%	-18.2	-16.6%	0.2%	u	25.1µM*
OCCSc1nc(-c2ccccc2)nc2ccc(F)cc12	u	24.5	-16.5%	u	5.6%	79.4µM*
COc1ccc(-n2nnnc2SCC(=O)NNC(=O)c2ccc([N+](=O)[O-])cc2)cc1	-19.7%	3.0	-9.9%	2.5%[57.1 µM]	-2.2%	u
Cc1ccc(NC(=O)CCC(=O)c2cc(C)sc2C)nc1	-14.9%	-24.5	u	x	-4.5%	u
O=C(N/N=C/C1=C(N2CCOCC2)C(=C\c2ccccc2)/CC1)Nc1ccccc1	1.1%	17.7	-16.3%	9.3%	-13.4%	-1.5%
O=C1/C(=C/c2ccsc2)CC/C1=C\c1cccs1	-2.5%[60.1 µM]	x	x	x	x	x
O=C(Nc1cccc(NC(=O)c2ccccc2[N+](=O)[O-])n1)c1ccccc1[N+](=O)[O-]	-11.2%	-55.3*	u	43.4%	u	u
O=C(COC(=O)c1ccc([N+](=O)[O-])s1)Nc1ccccc1	-3.3%	-7.0	u	6.31µM*	-3.0%[57.1 µM]	89.1µM*
CCOc1ccc(N(C(=O)CC(C)C)S(=O)(=O)c2ccc3c(c2)oc(=O)n3C)cc1	-23.9%	x	x	2.4%	x	-16.2%
CC1=C(C(=O)OCc2ccccc2)C(c2ccccc2OS(=O)(=O)c2ccccc2[N+](=O)[O-])NC(=O)N1CCCC(=O)O (stereo unspecified)	-12.0%	-98.6*	-11.8%	x	-5.6%	u
Cc1cccc(Cn2cnc3c(cnn3C(C)(C)C)c2=O)c1	12.0%	x	x	x	x	6.4%
CC=Cc1cc2c(c(=O)o1)C(=O)C(O)C(C)O2 (stereo unspecified)	-26.9%	-8.4	u	x	-0.5%	50.1µM*
CC(NC(=O)Cc1ccsc1)c1ccc(F)cc1 (stereo unspecified)	-0.1%	-11.0	-7.7%	32.9%	1.7%	20.1%
O=C(CCc1ccccc1)NNC(=O)c1ccc(NC(=O)c2ccccc2)cc1	-19.1%	-2.6	u	22.4µM*	-28.5%	u
CN(CC(=O)Nc1ccccc1Cl)C(=O)c1cccc(-n2cccc2)c1	-13.3%	-21.3	-7.1%	x	-1.2%	-7.7%
CN(C)C(=O)Nc1ccccc1CC[N+](=O)[O-]	-9.5%	1.6	10.5%	9.4%	-28.3%	29.5%
COc1ccc(-c2onc3ccc(C(=O)/C=C/N(C)C)cc23)cc1	u	-78.5*	u	u	-31.9%	u
C=CCOc1ccc(/C=C\c2nc(O)c([N+](=O)[O-])c(=O)[nH]2)cc1OC	u	u	25.1µM*	0.2%	-17.4%	50.1µM*
O=C(Nc1ccc(Cl)cc1F)c1ccc(COc2c(F)c(F)c(F)c(F)c2F)o1	-32.2%	-23.8	20µM*	44.7µM*	-16.6%	-14.8%
COC(=O)CCC(=O)OC1(C)C(=O)C2=COC(c3ccc(OC)cc3)=CC2=C(Br)C1=O (stereo unspecified)	25.1µM*	-79.4*	10µM*	22.4µM*	u	12.6µM*
SMILES	POLK inh	PI5P4Ka inh	Pol eta inh	POLB inh	WRN inhibitor	Pol iota inh
CC(C)(C)OC(=O)N[C@H](C(=O)OC(C)(C)C)c1ccc2ccccc2c1	-13.9%	1.3	-4.9%	x	-31.9%	-3.8%
O=[N+]([O-])c1cnc(Sc2ccncn2)c([N+](=O)[O-])c1	x	-74.3*	-14.7%	x	-27.0%	x
COc1cc(=O)n2c(-c3ccccc3)csc2n1	-4.9%	-3.5	-13.2%	-8.7%	-5.6%	3.0%
CC(=O)NC(=S)Nc1ccc(NC(=S)NC(=O)/C=C/c2ccco2)cc1	-31.1%	-17.4	u	u	3.5%[11.6 µM]	31.6µM*
Cc1cc(C)cc(-n2ccnc2SCC(=O)Nc2ccccc2F)c1	-5.6%[60.1 µM]	x	-10.5%	-18.3%	x	3.6%
COC(=O)c1c(NC(=O)c2ccccc2)sc(C(N)=O)c1C	-6.1%	-9.1	-16.2%	13.7%	-4.8%[11.6 µM]	89.1µM*
Cc1[nH]n(-c2ncc(-c3ccc(Cl)cc3)s2)c(=O)c1C(c1ccc(Cl)cc1)C(C#N)C#N (stereo unspecified)	u	-69.6*	31.6µM*	17.8µM*	u	-27.6%
O=C(/C=C/c1ccco1)NC(=S)Nc1ccc(Cl)cn1	-32.2%	-20.5	u	35.5µM*	-34.7%	u
SCc1nc2ccccc2[nH]1	-12.1%	x	x	x	x	-4.6%
CCCn1c(SCC(=O)N2CCc3ccccc3C2)nc(O)cc1=O	u	1.9	6.0%	x	-5.7%	10µM*
O=C(CNS(=O)(=O)c1c(Cl)cccc1Cl)OCC(=O)c1ccc[nH]1	u	-50.8*	44.7µM*	u	-4.1%[11.6 µM]	15.8µM*
C=CCN(C(=O)Cc1cccs1)c1nc(-c2ccc(S(C)(=O)=O)cc2)cs1	u	-62.7*	-19.6%	u	0.0%[11.6 µM]	u
CCCCC1(C)NC(=S)N2N1C(=S)NC2(C)CCCC (stereo unspecified)	0.3%	u	-12.4%	23.9%	56.2µM*	u
CN1/C(=C\C(=O)COC(=O)c2ccco2)C(C)(C)c2ccccc21	4.1%	-2.1	-14.9%	-19.1%	-1.3%	25.0%
CCOC(=O)C1CCCN(C(=O)C(CCSC)NC(=O)COc2ccccc2)C1 (stereo unspecified)	-15.4%	-0.2	-10.2%	x	-6.2%	8.1%
Cc1ccc(C2=NN(CCC(=O)NCCc3cccc(C)c3)C(=O)CC2)cc1	-21.5%[60.1 µM]	x	-12.5%	3.5%	x	-10.5%
Cc1ccc(C2=NN(CC(=O)NCCN(CC(C)C)CC(C)C)C(=O)CC2)cc1	-5.2%	6.5	-29.9%	6.8%	1.9%	14.2%
CC(=O)NC(Cc1ccccc1C)C(=O)NC1CCN(C(=O)c2ccc(C)cc2)CC1 (stereo unspecified)	-5.5%	-6.7	-20.6%	2.7%	6.4%	1.5%
CCC(Sc1nc2ccsc2c(=O)n1Cc1ccc(C(=O)O)cc1)C(=O)Nc1ccc(C)c(Cl)c1 (stereo unspecified)	-30.0%	-0.5	79.4µM*	u	-18.5%	u
OC[C@H]1OC(O)[C@@H](O)[C@@H](O)[C@H]1O (stereo partly specified)	-6.5%[60.1 µM]	x	x	x	x	x
O=C1C=CC(=O)C(CNc2ccc(C(=O)OCc3ccccc3)cc2)=C1	-35.3%	-76.8*	u	x	-28.8%	u
O=C(CCN1CCN(Cc2ccccc2)CC1)NNC(=O)Nc1cccc(C(F)(F)F)c1	-6.8%	26.6	-8.0%	23.5%	4.2%	40.8%
CC(C)Cc1oc(C(=O)O)cc1CN1CCOCC1	-2.9%	-4.3	-2.1%	89.1µM*	-9.4%	19.9%
COc1cc(/C=N/NC(=S)Nc2cccc(S(=O)(=O)N(C)C)c2)cc(OC)c1O	-1.9%	22.1	-16.5%	-11.1%	-9.5%	-23.2%
